These results are taken from ChEMBL document CHEMBL3988442, “University of Dundee, Small-Polar-MMV Screening Library” (2021).

In all, about 48,000 compounds went through this assay and about 13,000 (27%) showed an effect of 50% or more. This is one part of the list.

This assay relates to Wolbachia pipientis. The assay is described as follows: Anti-Wolbachia Cell-Based Screen. The format is functional. Set-up: scale not given: in the data most compounds retested in dose-response had high values. Particulars: 5 µM.
Turning to `CCn1nc(C)c(CN(CCOC)C(=O)c2ccccc2N(C)C)c1C`, the “Percent Effect” value is -7.863%.

On to `Cn1cc(C(=O)Nc2ccc3c(c2)CN(C(=O)C2CC2)CC3)nn1`, for which the “Percent Effect” value worked out at 116.9%.

Consider `CN(Cc1ccccc1CN1CCCC1)C(=O)c1c[nH]c(=O)[nH]1`, for which the “Percent Effect” value is 14.99%.

Take `CC(Cc1cccc(F)c1)C(=O)NS(=O)(=O)c1ccc2c(c1)OCCO2` (stereo not drawn): the “Percent Effect” value is -30.67%.

Regarding `CC(C)C(C(=O)N1CCC(N(C)c2cccnn2)CC1)n1cncn1` (stereo not drawn), the “Percent Effect” value is 6.546%.

Turning to `COCC(=O)N1CCCCC1c1nc(C)c2c(n1)N(C1CC1)C(=O)CC2` (stereo not drawn), the “Percent Effect” value is given as 63.67%.

Take `Cn1c(C(F)(F)F)nn(CCNC(=O)c2nc3ccccc3s2)c1=O`: the “Percent Effect” value is listed as -27.26%.

Consider `Cc1cccc(C(=O)N2CCSCC2)c1NC(=O)c1ccsc1`, for which the “Percent Effect” value is recorded as 1.507%.

As to `Cc1nc(C(=O)N2CCCC(c3cccc(-n4ccnc4)n3)C2)co1` (stereo not drawn), the “Percent Effect” value is -10.62%.

Turning to `CCn1cnnc1CNC(=O)N1CCN(c2nc(C)c(C)s2)CC1`, the “Percent Effect” value is reported as 1.256%.

As for `CNc1ncc(CN(C)C(=O)c2ccc(C3CCCO3)s2)cn1` (stereo not drawn), the “Percent Effect” value is -2.521%.

`CCN1CCCC(C)(C(=O)NCCc2nnc(C)[nH]2)C1` (stereo not drawn): the “Percent Effect” value was 0.7717%.

On to `CCc1noc(C2CCCCN2C(=O)c2ccn(C3CCCC3)n2)n1` (stereo not drawn), for which the “Percent Effect” value is on record as 52.74%.

Turning to `Cc1ccccc1CS(=O)(=O)CC(=O)N(C)Cc1ccccc1F`, the “Percent Effect” value is on record as -29.58%.

Turning to `N#Cc1ccc(OCCCN2CCOC(Cn3cncn3)C2)cc1` (stereo not drawn), the “Percent Effect” value was 94.1%.

On to `CN(CCCc1cnn(C)c1)C(=O)C1CCOC1` (stereo not drawn), for which the “Percent Effect” value is listed as -24.42%.

Regarding `N#Cc1ccnc(N2CCN(C(=O)Cc3ccc4c(c3)CCO4)CC2)c1`, the “Percent Effect” value turned out to be -0.6491%.

Turning to `COCC1CN(C(=O)Nc2cc(C(F)(F)F)ccc2F)CCO1` (stereo not drawn), the “Percent Effect” value is reported as -13.47%.

`Cc1ncnc2c1CCN(CC1CCOC1)CC2.O=C(O)C(F)(F)F` (stereo not drawn): the “Percent Effect” value is 17.43%.

Turning to `Cc1cc(C)c2nc(C)cc(C(=O)NC(C)c3nnn[nH]3)c2c1` (stereo not drawn), the “Percent Effect” value was found to be 1.105%.

With `Cc1nc(CCNC(=O)c2cc(C(C)C)nn2C)sc1C`, the “Percent Effect” value was found to be 143.4%.

On to `COCC(=O)N1CCCC(c2cccc(-n3ccnc3)n2)C1` (stereo not drawn), for which the “Percent Effect” value is 83.17%.

In the case of `Cc1ccc(N2CCN(C(=O)COc3nccc(C)n3)CC2)nn1`, the “Percent Effect” value is -17.48%.

As to `O=C(CCNc1ncccn1)NCCc1ccc(Cl)s1`, the “Percent Effect” value stood at 4.707%.

For `Cn1nccc1C(=O)N1CCCN(CCCc2ccccc2)CC1`, the “Percent Effect” value amounted to -12.37%.

As to `CSCCN(C)C(=O)C1(c2ccc(F)cc2F)CCOCC1`, the “Percent Effect” value came to -17.49%.

`NS(=O)(=O)CCCC(=O)N1CCC2(CC1)c1ccccc1CC2O` (stereo not drawn): the “Percent Effect” value is -16.64%.

As to `Cc1nc(C)n(C2CCCN(C(=O)c3sccc3C3CC3)C2)n1` (stereo not drawn), the “Percent Effect” value worked out at -8.521%.

As for `O=C(Cn1cc(NC(=O)c2ccc(F)cc2F)cn1)NC1CCCC1`, the “Percent Effect” value is on record as 5.692%.

Consider `Cc1nn(C)c(C)c1C1CCCN1Cc1cn2ccsc2n1` (stereo not drawn), for which the “Percent Effect” value was 7.69%.

`CC(C)(O)CN1CC(C)(C)CN(C(=O)CCc2ccccc2)CC1=O`: the “Percent Effect” value came to 88.99%.

Consider `Cn1cc(-c2nc(CN3CCOC(Cn4cccn4)C3)cs2)cn1` (stereo not drawn), for which the “Percent Effect” value came out at 14.65%.

Turning to `O=C(c1cscn1)N1C[C@@H]2C[C@@H](c3nnc(C4CC4)o3)O[C@@H]2C1`, the “Percent Effect” value amounted to -5.593%.

On to `CN1CCN(c2ccc(NCc3ccsc3)cn2)CC1`, for which the “Percent Effect” value was -12.65%.

In the case of `CN(C)C(=O)CN1CCC2(CCCN(c3ncc(F)cn3)C2)C1=O` (stereo not drawn), the “Percent Effect” value was determined as -17.79%.

For the molecule `CN(C)CCNC(=O)Cc1cccc(I)c1`, the “Percent Effect” value is listed as 13.6%.

For `CN(C)c1ccc(CC2CCN(c3cnccn3)C2)nn1` (stereo not drawn), the “Percent Effect” value came out at 129.7%.

As to `CCn1nc(C)c(CN(CCOC)C(=O)c2ccc(=O)[nH]n2)c1C`, the “Percent Effect” value is given as -5.597%.

`Cn1c(N)nnc1SCc1c(F)cccc1Br`: the “Percent Effect” value is recorded as -12.74%.

For `CCN1CCN(C2CCN(C(C(N)=O)c3ccc(F)cc3)CC2)C1=O` (stereo not drawn), the “Percent Effect” value was -3.81%.

Take `COC(=O)NCCC(=O)NCC1(c2cccc(Cl)c2)CC1`: the “Percent Effect” value was 6.503%.

Consider `CN(C)c1cc(C2CCCN2C(=O)c2noc3c2CCCC3)ccn1` (stereo not drawn), for which the “Percent Effect” value is 74.42%.

Turning to `Cn1cnnc1C1CCCN(C(=O)c2cc3ccccc3[nH]2)C1` (stereo not drawn), the “Percent Effect” value is given as 124.8%.

Take `COc1ccc(N2CCC(C(=O)/N=c3/[nH]ccs3)CC2)nn1`: the “Percent Effect” value is reported as 7.434%.

As for `COCC1CCCN(C(=O)c2ccccc2NCc2cccnc2)C1` (stereo not drawn), the “Percent Effect” value was found to be 97.72%.

For the molecule `Cc1c(CS(C)(=O)=O)cccc1NC(=O)CC1CCCC1`, the “Percent Effect” value was -14.57%.

`CCOC1CC2(CCN(C(=O)COC)CC2)c2cc(F)ccc21` (stereo not drawn): the “Percent Effect” value is on record as -4.976%.

On to `COc1ccccc1-c1cc(NC(=O)CCS(=O)(=O)C2CCCC2)[nH]n1`, for which the “Percent Effect” value is 7.035%.

Turning to `CN(C)CCCN(Cc1cnn(C)c1)Cc1ccco1.O=C(O)CC(O)(CC(=O)O)C(=O)O`, the “Percent Effect” value turned out to be 115.2%.

Take `CCn1cc(CN2CCCC(COc3ccccc3F)C2)cn1` (stereo not drawn): the “Percent Effect” value is 9.663%.

`CCC1CN(CC(=O)N2CCC2)CCN1CCOC` (stereo not drawn): the “Percent Effect” value stood at 4.498%.

In the case of `Cc1nc(C)n(CC2CCCN(c3ncnc4c3CCC4)C2)n1` (stereo not drawn), the “Percent Effect” value was -12.81%.

Take `Cc1noc(C(C)N2CCc3[nH]c4ccc(Cl)cc4c3C2)n1` (stereo not drawn): the “Percent Effect” value is 55.06%.

Take `CC(C)c1nc(CN2CCOC(CNc3cccnn3)C2)cs1` (stereo not drawn): the “Percent Effect” value amounted to 87.62%.

Consider `Cc1cc(-c2cnc(NC3CC3)nc2-c2ccco2)on1`, for which the “Percent Effect” value came to 84.65%.

As for `COCCn1cnnc1CN(C)c1nc(N)nc2c1CCCC2`, the “Percent Effect” value is 15.13%.

Consider `COCC1CN(S(=O)(=O)N(C)C)Cc2ncn(CC3CC3)c21.O=C(O)C(F)(F)F` (stereo not drawn), for which the “Percent Effect” value is listed as 108.7%.

Regarding `O=C(c1cccn1Cc1cccs1)N1CCSCC1`, the “Percent Effect” value was 87.27%.

On to `O=C(c1nccc2ccccc12)N(Cc1ccco1)CC1CCCO1` (stereo not drawn), for which the “Percent Effect” value was 5.16%.

Take `CC(C)c1nc(CN2CCC(CO)CC2)cs1`: the “Percent Effect” value came out at -12.85%.

`Cc1ccc(NC2CCCN(CCc3ccccc3)C2)nn1` (stereo not drawn): the “Percent Effect” value turned out to be 81.81%.

Take `CCOC(=O)N1CC(=O)N(Cc2ccc(OC)cc2)CC(O)C1` (stereo not drawn): the “Percent Effect” value was 85.47%.

For the molecule `CN(C)S(=O)(=O)N1CCC(Oc2ccc(C#N)cc2)CC1`, the “Percent Effect” value was -11.9%.

Turning to `COc1ccc(-c2cc(N)on2)cc1OC`, the “Percent Effect” value stood at 106.7%.

Turning to `O=C(O)C(F)(F)F.O=C(c1cnc2ccccc2c1)N1CCC2(CCN2c2ncccn2)C1` (stereo not drawn), the “Percent Effect” value is 69.16%.

Regarding `COCCN(C)C[C@@H]1CN(C(=O)c2ccc(O)c(C)c2)C[C@@H]1CO`, the “Percent Effect” value was determined as 126%.

In the case of `O=C(Cc1ccccn1)NCC1OCCc2cn(CC3CC3)nc21.O=C(O)C(F)(F)F` (stereo not drawn), the “Percent Effect” value is -22.67%.

On to `O=C(NC1CCc2ccccc2C1)N1CCN(C(=O)C2CCC2)CC1` (stereo not drawn), for which the “Percent Effect” value is -14.39%.
